Source: PubChem (National Center for Advancing Translational Sciences (NCATS))
Rab9 prom act: activates the Rab9 promoter; Huh7 Rab9 promoter-luciferase reporter, luminescence, 24 h; Potency, µM (titrated, usually from 9.22 µM), actives largely listed as activators; 2.8% of 320,000 active; AID 485297; also: nearly all actives have a fitted effect of over 60% in size
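Luminescence from Amplite-detected luciferase (10 minutes, ambient) reports Rab9 promoter activation. Before that, stable Rab9-luciferase Huh7 cells (1500/well, reduced-serum OP-MEM I plus 10% FBS) were exposed to compound for 24 hours at 37C.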
SMN2 splice up: enhancers of SMN2 splice variant expression; Potency, µM (highest dose often 46.1 µM), hits mostly activators; 2.8% of 210,000 active; HEK293 SMN2-luciferase splicing reporter, luminescence, 30-36 h; also: nearly all actives have a fitted effect of over 55% in size
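HEK293 cells carry an SMN2 […]–luciferase reporter in which exon 7 inclusion puts luciferase in frame. Cells were plated 10-12 h before compound addition, then incubated 30-36 h at 37C. ONE-Glo luminescence was read; sodium butyrate at 4.5 mM final served as control.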
NPC1 promoter act: activates the NPC1 promoter; Huh7 NPC1 promoter luciferase reporter, 24 h; Potency, µM (top dose mostly 9.22 µM), usual class: activators; 2.4% of 320,000 active; also: nearly all actives have a fitted effect of over 60% in size
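Luminescence from an NPC1 promoter-driven luciferase reporter in stably transfected Huh7 cells was measured after 24 h compound treatment at 37 °C, followed by 10 min ambient incubation with luciferase detection reagent.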
ELG1 repair inh: inhibitors of ELG1-dependent DNA repair in HEK293T cells | HEK293T ELG1-luciferase reporter, luminescence, 16 h; DNA damage induced by 5-fluorouridine | AID 504467 | Potency, µM (highest dose often 46.1 µM), actives largely listed as inhibitors | 2.3% of 330,000 active; also: nearly all actives have a fitted effect of over 55% in size
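HEK293T cells expressing luciferase-tagged ELG1 (2,000/well) received 5-Fluorouridine plus compound or DMSO for 16 hr at 37 °C. Luciferase was read by ONE-Glo luminescence after 30 min at room temperature.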
ELG1 genotox: inducers of genotoxicity in HEK293T ELG1-luciferase cells | HEK293T ELG1-luciferase reporter, luminescence, 16 h | Potency, µM (top dose mostly 46 µM), usual class: activators | 1.3% of 330,000 active; also: nearly all actives have a fitted effect of over 60% in size
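Genotoxicity was scored as increased ELG1-luciferase reporter signal, measured by ONE-Glo luminescence (30 min, room temperature). Compound or vehicle exposure of the HEK293T reporter cells lasted 16 hr at 37°C.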
FLuc modulator: inhibits or activates purified firefly luciferase, miR-21 counter-screen | P08659 | purified FLuc, Km substrates, luminescence inhibition | Potency, µM (series often up to 57.5 µM), actives largely listed as inhibitors | 6.9% of 360,000 active | AID 588342; also: nearly all actives have a fitted effect of over 55% in size
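Purified P. pyralis luciferase, 10 nM final, with Km-level 10 uM D-luciferin and 10 uM ATP in 50 mM Tris acetate pH 7.5, 10 mM Mg acetate, 0.01% Tween-20, 0.05% BSA; 6-point qHTS titration about 60 µM downward; luminescence read.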
ELG1 FLuc counter: luciferase inhibition in cell-free luciferin readout for ELG1 hits. shares compounds with ELG1 repair inh. cell-free firefly luciferase luminescence counter-screen, ViewLux. Potency, µM (titrated, usually from 46.1 µM), usual class: inhibitors. 3% of 350 active. AID 624247
ELG1-Luc inh: inhibits ELG1-dependent DNA repair in HEK293T cells, confirmed. shares compounds with ELG1 repair inh. HEK293T ELG1-luciferase levels, luminescence; cells co-treated with 5-fluorouridine. Potency, µM (series often up to 46.1 µM), actives largely listed as inhibitors. 68% of 670 active. AID 624248; also: nearly all actives have a fitted effect of over 55% in size
ELG1-Luc MMS: inhibits ELG1-dependent repair under MMS stimulation in HEK293T cells; shares compounds with ELG1 repair inh; 53% of 670 active; AID 624249; HEK293T luciferase-tagged ELG1 level, MMS stimulated; Potency, µM (series often up to 46.1 µM), most hits filed as inhibitors; also: nearly all actives have a fitted effect of over 60% in size
ELG1 5FU viab: confirmation of ELG1 repair inhibitors: viability with 5FU | Potency, µM (titrated, usually from 46.1 µM), usual class: cytotoxic | cell viability with 5-FU, ELG1-dependent repair | 670 tested, under 10 active | shares compounds with ELG1 repair inh;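 also: ELG1-luc HEK293T cells cotreated with 5-fluorouridine at 10 µM final; viability measured 16 h after compound addition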
ELG1 MMS viab: confirmation of ELG1 repair inhibitors: viability with MMS | shares compounds with ELG1 repair inh | Cell viability with MMS, ELG1-dependent DNA repair | Potency, µM (highest dose often 46.1 µM), actives largely listed as cytotoxic | 33% of 670 active | AID 624251;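 also: ELG1-luc HEK293T cells co-treated with 10 µM MMS; viability read 16 h after compound addition; nearly all actives have a fitted effect of over 60% in size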
Cell viab unstim: affects unstimulated cell viability, ELG1 hit counter-screen; Potency, µM (titrated, usually from 45.9 µM), usual class: cytotoxic; AID 624252; cell viability counter-screen, unstimulated, luminescence; shares compounds with ELG1 repair inh; 8% of 900 active;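 also: compound exposure lasted 16 hours before reading; nearly all actives have a fitted effect of over 55% in size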
FLuc enzyme: counter-screen for ELG1 repair inhibitors: firefly luciferase inhibition; shares compounds with ELG1 repair inh; purified firefly luciferase, luminescence counter-screen; Potency, µM (top dose mostly 57.5 µM), usual class: inhibitors; 10% of 350 active
Each line names hits and unclear results; the compound was inactive in the other large screens (follow-up assays come after a bar, where shown). In the library only some 9.3% were active in any assay of this set; here they are far more common. Calls follow the shape of the dose curve; as a rule, active = well fitted curve in the direction sought with a large enough effect; inconclusive = small, poorly fitted or top-dose-only effect, or another doubt; inactive = no such curve, though single readings can be large; an effect the other way counts as inactive or inconclusive.

O=C(CCn1cccn1)N1CCCC(N2CCN(c3cccc(C(F)(F)F)c3)CC2)C1 (stereo unspecified)	none (no result: SMN2 splice up)
Cn1c(=O)c2c(ncn2CC(=O)OCCCC(=O)c2ccc(Br)cc2)n(C)c1=O	ELG1 repair inh inconclusive (no result: Rab9 prom act, SMN2 splice up, NPC1 promoter act, FLuc modulator) | ELG1 FLuc counter inactive | ELG1-Luc inh inconclusive | ELG1-Luc MMS 2.5µM | ELG1 5FU viab inactive | ELG1 MMS viab 2.2µM | Cell viab unstim inconclusive | FLuc enzyme inactive
O=C(CSc1nc2ccccc2o1)Nc1ccccc1N1CCCCCC1	none | ELG1 FLuc counter inactive | Cell viab unstim inactive | FLuc enzyme inactive
O=C(Nc1ccccc1)c1nc[nH]c1C(=O)NCCCNC(=O)c1[nH]cnc1C(=O)Nc1ccccc1	ELG1 repair inh 2.9µM (no result: Rab9 prom act, SMN2 splice up, NPC1 promoter act, FLuc modulator) | ELG1-Luc inh 4µM | ELG1-Luc MMS 11µM | ELG1 5FU viab inconclusive | ELG1 MMS viab inactive | Cell viab unstim inactive
Cc1nn(C)c2c1c(C(F)(F)F)cc(=O)n2CC(=O)NC(C)(C)C	none (no result: Rab9 prom act, SMN2 splice up, NPC1 promoter act, ELG1 repair inh, ELG1 genotox)
COCc1ccc(-c2c(-c3cc(OC)cc(OC)c3)oc(=O)c3cc(OC)c(OC)cc23)cc1	ELG1 repair inh 0.58µM, FLuc modulator inconclusive (no result: SMN2 splice up) | ELG1 FLuc counter inactive | ELG1-Luc inh 5µM | ELG1-Luc MMS inactive | ELG1 5FU viab inconclusive | ELG1 MMS viab inactive | Cell viab unstim inconclusive | FLuc enzyme inconclusive
Cc1cccc(NC(=O)CSc2nc3ccccc3o2)c1	Rab9 prom act 0.89µM, SMN2 splice up inconclusive, NPC1 promoter act 1.4µM, ELG1 repair inh inconclusive, ELG1 genotox 1.5µM, FLuc modulator inconclusive | ELG1 FLuc counter inactive | Cell viab unstim inactive | FLuc enzyme inactive
CC(=O)c1cc2c(cc1NC(=O)CSc1nc3ccccc3o1)OCO2	Rab9 prom act inconclusive, SMN2 splice up inconclusive, ELG1 repair inh inconclusive, ELG1 genotox 10µM | ELG1 FLuc counter inactive | Cell viab unstim inactive | FLuc enzyme inactive
Cc1ccc(SCc2ccc(C(=O)Nc3ccccc3C(=O)NC(C)C)cc2)cc1	none (no result: SMN2 splice up)
COc1ccc2c(C)cc(SCC(=O)N3CCOCC3)nc2c1	none | ELG1 FLuc counter inactive | Cell viab unstim inconclusive | FLuc enzyme inconclusive
O=C(O)c1cc(-c2ccc(/C=C3\NC(=O)N(c4ccccc4)C3=O)o2)ccc1Cl	FLuc modulator inconclusive (no result: SMN2 splice up)
Cc1c(Cl)cccc1NC(=O)Cn1nnc2sc3c(c2c1=O)CCCC3	none (no result: Rab9 prom act, NPC1 promoter act, ELG1 repair inh, ELG1 genotox)
COc1cccc(NC(=O)COC(=O)c2sccc2C)c1	ELG1 repair inh inconclusive, ELG1 genotox inconclusive (no result: Rab9 prom act, SMN2 splice up, NPC1 promoter act, FLuc modulator) | Cell viab unstim inactive
Cc1ccc(CSCC(=O)N/N=C/c2cccc(OC3CSC3)c2)cc1	ELG1 repair inh inconclusive
CC1CCCCN1CCNC(=O)c1ccc2c(=O)n(Cc3ccc(Cl)cc3)c(=S)[nH]c2c1 (stereo unspecified)	ELG1 repair inh inconclusive (no result: SMN2 splice up)
CCC(=O)Nc1cccc(NC(=O)c2ccc(Br)cc2)c1	SMN2 splice up inconclusive, ELG1 repair inh inconclusive
Oc1c(C(c2ccccc2)N2CCC(O)CC2)sc2nc(-c3ccco3)nn12 (stereo unspecified)	none (no result: Rab9 prom act, SMN2 splice up, NPC1 promoter act, ELG1 repair inh, ELG1 genotox)
NS(=O)(=O)c1ccc(N=Nc2cc3ccccc3c(C(=O)O)c2O)cc1	none (no result: Rab9 prom act, NPC1 promoter act, ELG1 repair inh, ELG1 genotox, FLuc modulator)
Cn1ncc(Br)c1C(=O)N/N=C/c1cccc(OC2CSC2)c1	ELG1 repair inh 4.1µM | ELG1-Luc inh inactive | ELG1-Luc MMS inactive | ELG1 5FU viab inactive | ELG1 MMS viab inconclusive | Cell viab unstim inactive
O=C(Cn1nc2c(cc1=O)CCCC2)Nc1ccc(F)cc1F	none (no result: Rab9 prom act, SMN2 splice up, NPC1 promoter act, ELG1 repair inh, ELG1 genotox)
Fc1ccc(COc2ccc(Br)cc2CNCc2ccncc2)cc1	ELG1 repair inh inconclusive | ELG1-Luc inh 28µM | ELG1-Luc MMS inconclusive | ELG1 5FU viab inactive | ELG1 MMS viab inconclusive | Cell viab unstim inconclusive
O=C(Nc1ccc(CN2CCS(=O)(=O)CC2)cc1)c1ccc(F)cc1	ELG1 repair inh inconclusive (no result: SMN2 splice up)
CCOC(=O)N1CCN(C(=O)CSCC(=O)Nc2nc(-c3ccccc3)cs2)CC1	ELG1 repair inh inconclusive | ELG1 FLuc counter inactive | Cell viab unstim inactive | FLuc enzyme inactive
Cn1c(Nc2ccccc2)nc2ccccc21	ELG1 repair inh inconclusive, FLuc modulator inconclusive (no result: SMN2 splice up)
O=C(CSCC(=O)N1CCN(c2ccccc2)CC1)Nc1nc(-c2ccc(Cl)s2)cs1	ELG1 repair inh inconclusive, ELG1 genotox inconclusive | ELG1 FLuc counter inactive | Cell viab unstim inconclusive | FLuc enzyme inactive
CCN(CC)S(=O)(=O)c1cc(NC(=O)C(C)N2CCc3ccccc32)ccc1C (stereo unspecified)	ELG1 repair inh inconclusive
